Columns and labels:
Assay in all cases: DAPPL (digital affinity profiling via proximity ligation, sequencing); 10 mM Tris-HCl pH 7.5, 50 mM NaCl, 1 mM DTT, 4% glycerol, room temperature, 30 min; GST-TFs on glutathione beads, 16-mer random dsDNA library, 0.1% formaldehyde crosslink after washing; high values mean tight binding
Details in all cases: protein: recombinant; tags: N-terminal GST; dsDNA, one strand shown
[1] = target: T1, FLI1 (Homo sapiens, UniProt Q01543 1-452)
T1 sequence: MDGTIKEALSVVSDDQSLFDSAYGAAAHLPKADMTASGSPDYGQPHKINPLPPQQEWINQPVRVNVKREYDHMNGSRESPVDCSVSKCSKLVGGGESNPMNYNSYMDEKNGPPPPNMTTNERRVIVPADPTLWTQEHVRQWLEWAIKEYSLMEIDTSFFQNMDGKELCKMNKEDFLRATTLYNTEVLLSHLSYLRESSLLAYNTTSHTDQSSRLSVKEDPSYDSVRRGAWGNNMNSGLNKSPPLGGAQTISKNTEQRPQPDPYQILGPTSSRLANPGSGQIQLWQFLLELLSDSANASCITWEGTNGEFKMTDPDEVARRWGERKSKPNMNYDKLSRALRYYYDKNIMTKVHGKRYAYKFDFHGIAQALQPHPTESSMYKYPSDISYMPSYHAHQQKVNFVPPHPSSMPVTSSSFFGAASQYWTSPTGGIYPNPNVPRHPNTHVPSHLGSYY
How it was run: (§1)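 Binding signal is given per hexamer as its read frequency for a factor divided by its frequency in the tag-only sample. GST-fused human transcription factors were expressed in yeast, captured on glutathione beads, barcoded with DNA and pooled with that sample, then incubated with 200 nmole of a 16-mer random double-stranded DNA library in Tris/NaCl/DTT/glycerol buffer for 30 min at room temperature. The pools were then washed, crosslinked, proximity-ligated, amplified by PCR and sequenced on an Illumina NextSeq500.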

[2] = target: T2, ELK1 (Homo sapiens, UniProt P19419 1-428)
T2 sequence: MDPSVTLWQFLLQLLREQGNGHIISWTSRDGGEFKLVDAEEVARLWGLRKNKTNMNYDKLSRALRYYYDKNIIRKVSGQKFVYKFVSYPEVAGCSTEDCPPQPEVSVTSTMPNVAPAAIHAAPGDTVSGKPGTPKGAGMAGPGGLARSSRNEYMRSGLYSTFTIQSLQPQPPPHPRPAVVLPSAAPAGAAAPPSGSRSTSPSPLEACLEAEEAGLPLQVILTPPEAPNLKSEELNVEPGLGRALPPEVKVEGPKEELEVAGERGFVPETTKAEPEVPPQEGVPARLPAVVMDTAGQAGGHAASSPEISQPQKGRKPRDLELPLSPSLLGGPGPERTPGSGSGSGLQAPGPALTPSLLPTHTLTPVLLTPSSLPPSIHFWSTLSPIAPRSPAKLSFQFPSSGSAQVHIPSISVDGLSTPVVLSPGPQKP
How it was run: as §1

[3] = target: T3, GABPA (Homo sapiens, UniProt Q06546 1-454)
T3 sequence: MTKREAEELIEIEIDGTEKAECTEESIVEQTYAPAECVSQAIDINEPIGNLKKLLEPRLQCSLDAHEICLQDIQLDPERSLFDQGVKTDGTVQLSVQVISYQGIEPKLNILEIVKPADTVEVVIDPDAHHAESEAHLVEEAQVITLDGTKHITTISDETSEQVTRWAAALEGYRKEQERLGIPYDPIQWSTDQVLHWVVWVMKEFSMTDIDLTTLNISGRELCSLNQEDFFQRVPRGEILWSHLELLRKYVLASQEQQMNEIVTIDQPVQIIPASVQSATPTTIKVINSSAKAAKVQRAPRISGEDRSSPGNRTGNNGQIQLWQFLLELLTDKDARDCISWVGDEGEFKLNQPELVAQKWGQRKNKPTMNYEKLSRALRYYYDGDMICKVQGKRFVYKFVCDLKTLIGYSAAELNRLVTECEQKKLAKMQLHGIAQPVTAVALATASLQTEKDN
How it was run: as §1

[4] = target: T4, ERG (Homo sapiens, UniProt P11308 1-479)
T4 sequence: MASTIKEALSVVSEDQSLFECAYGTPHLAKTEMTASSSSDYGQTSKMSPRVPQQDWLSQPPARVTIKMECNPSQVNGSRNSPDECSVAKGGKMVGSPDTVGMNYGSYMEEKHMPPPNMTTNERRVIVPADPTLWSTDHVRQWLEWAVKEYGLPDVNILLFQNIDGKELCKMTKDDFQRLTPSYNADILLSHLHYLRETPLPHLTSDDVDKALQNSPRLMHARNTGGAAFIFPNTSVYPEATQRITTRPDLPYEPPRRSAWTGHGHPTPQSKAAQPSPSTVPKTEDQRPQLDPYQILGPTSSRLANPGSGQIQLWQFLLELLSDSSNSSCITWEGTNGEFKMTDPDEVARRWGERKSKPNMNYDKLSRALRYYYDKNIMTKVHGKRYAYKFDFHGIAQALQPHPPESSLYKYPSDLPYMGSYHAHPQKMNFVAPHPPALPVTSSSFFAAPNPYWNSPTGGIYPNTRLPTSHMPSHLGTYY
How it was run: as §1

[5] = target: ELF1 (Homo sapiens, UniProt P32519 1-619)
Chain of ELF1 (P32519 whole entry): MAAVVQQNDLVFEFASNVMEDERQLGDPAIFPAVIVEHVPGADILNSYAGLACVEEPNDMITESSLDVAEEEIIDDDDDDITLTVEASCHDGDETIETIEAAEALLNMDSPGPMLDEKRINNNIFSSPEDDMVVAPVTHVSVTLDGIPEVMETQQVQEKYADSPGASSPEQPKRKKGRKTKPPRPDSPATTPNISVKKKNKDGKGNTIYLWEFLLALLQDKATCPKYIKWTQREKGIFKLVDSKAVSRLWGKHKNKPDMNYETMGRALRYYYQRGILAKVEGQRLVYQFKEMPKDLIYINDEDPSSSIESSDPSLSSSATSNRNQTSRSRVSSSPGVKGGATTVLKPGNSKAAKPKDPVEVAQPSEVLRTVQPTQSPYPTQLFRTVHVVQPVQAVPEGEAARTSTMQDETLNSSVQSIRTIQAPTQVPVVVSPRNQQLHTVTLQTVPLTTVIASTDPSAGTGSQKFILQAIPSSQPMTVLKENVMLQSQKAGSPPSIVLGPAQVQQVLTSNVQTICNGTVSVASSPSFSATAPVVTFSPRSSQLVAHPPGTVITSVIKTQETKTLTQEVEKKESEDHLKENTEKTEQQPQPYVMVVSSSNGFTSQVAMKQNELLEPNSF
How it was run: as §1

[6] = target: T5, EHF (Homo sapiens, UniProt Q9NZC4 1-300)
T5 sequence: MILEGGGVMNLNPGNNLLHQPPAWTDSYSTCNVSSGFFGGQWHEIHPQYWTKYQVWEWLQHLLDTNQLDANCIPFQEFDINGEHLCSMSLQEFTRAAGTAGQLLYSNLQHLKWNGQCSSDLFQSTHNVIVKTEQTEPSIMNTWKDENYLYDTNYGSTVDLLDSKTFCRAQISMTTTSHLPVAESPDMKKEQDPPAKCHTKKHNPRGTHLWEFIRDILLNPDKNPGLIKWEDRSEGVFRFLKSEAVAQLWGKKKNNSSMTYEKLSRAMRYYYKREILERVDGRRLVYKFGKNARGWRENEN
How it was run: as §1

[7] = target: SPI1 (Homo sapiens, UniProt P17947 1-270)
How it was run: as §1

[8] = target: SPIB (Homo sapiens, UniProt Q01892 1-262)
Chain of SPIB (Q01892 whole entry): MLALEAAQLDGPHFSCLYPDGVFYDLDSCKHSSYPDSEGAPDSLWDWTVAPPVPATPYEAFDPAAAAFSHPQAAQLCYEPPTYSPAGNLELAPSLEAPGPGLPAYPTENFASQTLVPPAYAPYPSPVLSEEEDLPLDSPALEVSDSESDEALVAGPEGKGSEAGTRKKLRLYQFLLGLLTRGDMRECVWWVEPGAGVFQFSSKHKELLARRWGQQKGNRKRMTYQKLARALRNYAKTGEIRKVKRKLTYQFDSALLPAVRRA
How it was run: as §1

[9] = target: T6, ELK3 (Homo sapiens, UniProt P41970 1-407)
T6 sequence: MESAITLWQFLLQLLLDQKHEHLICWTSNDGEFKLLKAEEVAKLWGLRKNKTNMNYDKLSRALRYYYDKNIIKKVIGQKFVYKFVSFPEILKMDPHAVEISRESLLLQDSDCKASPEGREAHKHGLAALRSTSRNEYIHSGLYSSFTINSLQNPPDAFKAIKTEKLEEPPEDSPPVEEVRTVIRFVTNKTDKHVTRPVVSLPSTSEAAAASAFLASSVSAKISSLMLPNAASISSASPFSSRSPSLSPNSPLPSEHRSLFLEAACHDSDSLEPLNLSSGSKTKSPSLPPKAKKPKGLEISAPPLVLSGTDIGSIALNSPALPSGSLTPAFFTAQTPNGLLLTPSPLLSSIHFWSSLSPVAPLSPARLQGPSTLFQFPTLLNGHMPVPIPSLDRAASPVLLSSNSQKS
How it was run: as §1

[10] = target: T7, FEV (Homo sapiens, UniProt Q99581 1-238)
T7 sequence: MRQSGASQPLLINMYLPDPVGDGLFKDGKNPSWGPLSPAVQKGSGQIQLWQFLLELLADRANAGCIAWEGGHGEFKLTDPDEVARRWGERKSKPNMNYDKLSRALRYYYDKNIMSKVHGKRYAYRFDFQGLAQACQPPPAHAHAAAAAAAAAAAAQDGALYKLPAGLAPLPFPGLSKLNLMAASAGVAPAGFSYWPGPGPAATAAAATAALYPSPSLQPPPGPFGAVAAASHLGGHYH
How it was run: as §1

[11] = target: ETV5 (Homo sapiens, UniProt P41161 1-510)
Chain of ETV5 (P41161 whole entry): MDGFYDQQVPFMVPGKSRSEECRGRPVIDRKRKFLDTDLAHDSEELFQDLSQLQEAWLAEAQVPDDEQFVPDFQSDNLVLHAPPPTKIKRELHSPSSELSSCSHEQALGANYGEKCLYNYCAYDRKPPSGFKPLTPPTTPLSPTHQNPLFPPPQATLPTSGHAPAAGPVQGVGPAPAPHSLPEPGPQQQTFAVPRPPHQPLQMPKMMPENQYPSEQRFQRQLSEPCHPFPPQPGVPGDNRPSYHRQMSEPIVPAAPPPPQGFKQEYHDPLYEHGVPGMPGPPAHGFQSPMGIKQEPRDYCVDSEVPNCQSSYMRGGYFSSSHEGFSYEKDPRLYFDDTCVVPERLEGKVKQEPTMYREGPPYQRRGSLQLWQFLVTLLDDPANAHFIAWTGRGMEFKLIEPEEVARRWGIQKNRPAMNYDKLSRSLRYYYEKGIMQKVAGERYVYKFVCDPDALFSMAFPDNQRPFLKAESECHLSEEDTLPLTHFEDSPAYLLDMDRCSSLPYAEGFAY
How it was run: as §1

[12] = target: T8, SPIC (Homo sapiens, UniProt Q8N5J4 1-248)
T8 sequence: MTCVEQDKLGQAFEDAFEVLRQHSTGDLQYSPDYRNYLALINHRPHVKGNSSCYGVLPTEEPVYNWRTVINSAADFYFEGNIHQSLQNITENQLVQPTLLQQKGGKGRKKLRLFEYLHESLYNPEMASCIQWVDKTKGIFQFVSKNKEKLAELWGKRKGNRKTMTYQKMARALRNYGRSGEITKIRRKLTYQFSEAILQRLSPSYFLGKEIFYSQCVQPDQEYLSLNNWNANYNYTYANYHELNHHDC
How it was run: as §1

[13] = target: ELF4 (Homo sapiens, UniProt Q99607 1-663)
Chain of ELF4 (Q99607 whole entry): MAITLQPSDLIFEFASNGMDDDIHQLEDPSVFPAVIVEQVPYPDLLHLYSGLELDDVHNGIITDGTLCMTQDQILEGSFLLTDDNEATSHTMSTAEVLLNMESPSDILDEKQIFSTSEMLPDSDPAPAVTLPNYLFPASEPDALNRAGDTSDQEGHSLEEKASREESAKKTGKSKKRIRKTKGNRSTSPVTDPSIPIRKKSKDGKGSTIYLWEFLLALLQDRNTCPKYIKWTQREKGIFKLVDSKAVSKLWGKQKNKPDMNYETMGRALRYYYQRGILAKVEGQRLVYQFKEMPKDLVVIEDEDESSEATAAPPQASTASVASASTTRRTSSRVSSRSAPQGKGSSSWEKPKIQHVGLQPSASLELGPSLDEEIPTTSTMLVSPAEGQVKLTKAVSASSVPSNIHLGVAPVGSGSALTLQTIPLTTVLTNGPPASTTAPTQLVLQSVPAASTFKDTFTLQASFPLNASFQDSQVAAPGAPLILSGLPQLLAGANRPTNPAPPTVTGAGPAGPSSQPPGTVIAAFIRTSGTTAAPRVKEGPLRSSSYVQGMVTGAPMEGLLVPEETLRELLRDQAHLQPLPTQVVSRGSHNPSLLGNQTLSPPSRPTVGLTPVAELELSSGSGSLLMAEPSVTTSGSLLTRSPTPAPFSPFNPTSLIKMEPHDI
How it was run: as §1

[14] = target: T9, ELK4 (Homo sapiens, UniProt P28324-2 1-405)
T9 sequence: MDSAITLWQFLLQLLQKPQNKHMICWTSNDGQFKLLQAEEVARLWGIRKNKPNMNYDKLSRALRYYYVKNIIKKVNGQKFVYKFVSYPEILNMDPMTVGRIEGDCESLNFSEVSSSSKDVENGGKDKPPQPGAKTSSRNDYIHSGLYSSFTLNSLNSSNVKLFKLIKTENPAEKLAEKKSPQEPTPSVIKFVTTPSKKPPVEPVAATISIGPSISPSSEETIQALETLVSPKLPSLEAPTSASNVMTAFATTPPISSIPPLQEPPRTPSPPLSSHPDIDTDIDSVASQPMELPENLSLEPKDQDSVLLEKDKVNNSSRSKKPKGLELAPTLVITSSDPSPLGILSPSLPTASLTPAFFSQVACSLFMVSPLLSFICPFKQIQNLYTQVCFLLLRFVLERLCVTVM
How it was run: as §1

[15] = target: T10, ETV2 (Homo sapiens, UniProt O00321 1-342)
T10 sequence: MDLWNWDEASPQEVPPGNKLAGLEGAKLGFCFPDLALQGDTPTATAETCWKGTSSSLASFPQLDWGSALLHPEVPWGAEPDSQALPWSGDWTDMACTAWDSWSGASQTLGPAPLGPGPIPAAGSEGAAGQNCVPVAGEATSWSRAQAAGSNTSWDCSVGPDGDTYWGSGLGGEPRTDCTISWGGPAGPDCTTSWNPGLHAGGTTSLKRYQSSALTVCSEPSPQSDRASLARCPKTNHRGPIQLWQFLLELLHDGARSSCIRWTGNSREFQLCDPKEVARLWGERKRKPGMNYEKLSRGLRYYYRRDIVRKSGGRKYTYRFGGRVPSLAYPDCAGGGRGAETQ
How it was run: as §1

[16] = target: T11, ELF3 (Homo sapiens, UniProt P78545 1-371)
T11 sequence: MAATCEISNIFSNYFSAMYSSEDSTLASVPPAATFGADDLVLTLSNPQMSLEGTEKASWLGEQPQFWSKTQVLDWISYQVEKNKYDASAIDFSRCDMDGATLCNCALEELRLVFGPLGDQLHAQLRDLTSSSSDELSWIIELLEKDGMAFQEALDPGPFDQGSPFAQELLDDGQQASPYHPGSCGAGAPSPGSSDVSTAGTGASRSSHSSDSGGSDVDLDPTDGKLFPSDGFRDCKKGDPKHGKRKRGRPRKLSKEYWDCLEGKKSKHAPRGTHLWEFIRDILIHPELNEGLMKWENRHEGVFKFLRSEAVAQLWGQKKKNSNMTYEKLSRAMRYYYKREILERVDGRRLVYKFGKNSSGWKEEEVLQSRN
How it was run: as §1

[17] = target: ETV1 (Homo sapiens, UniProt P50549 1-477)
Chain of ETV1 (P50549 whole entry): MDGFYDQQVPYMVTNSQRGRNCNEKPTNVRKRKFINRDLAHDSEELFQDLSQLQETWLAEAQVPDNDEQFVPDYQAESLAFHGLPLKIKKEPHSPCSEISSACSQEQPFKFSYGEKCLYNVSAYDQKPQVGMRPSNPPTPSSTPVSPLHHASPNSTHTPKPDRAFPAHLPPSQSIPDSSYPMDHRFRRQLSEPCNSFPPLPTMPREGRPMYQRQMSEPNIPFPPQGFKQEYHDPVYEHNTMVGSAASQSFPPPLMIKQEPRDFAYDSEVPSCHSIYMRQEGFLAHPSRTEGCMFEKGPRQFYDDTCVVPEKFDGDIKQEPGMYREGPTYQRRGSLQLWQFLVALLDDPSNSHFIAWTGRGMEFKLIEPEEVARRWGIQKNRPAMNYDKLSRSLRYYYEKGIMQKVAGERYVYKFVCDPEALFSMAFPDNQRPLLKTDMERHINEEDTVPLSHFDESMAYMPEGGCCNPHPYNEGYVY
How it was run: as §1

Sequence | binding signal [1] | binding signal [2] | binding signal [3] | binding signal [4] | binding signal [5] | binding signal [6] | binding signal [7] | binding signal [8] | binding signal [9] | binding signal [10] | binding signal [11] | binding signal [12] | binding signal [13] | binding signal [14] | binding signal [15] | binding signal [16] | binding signal [17]
TGTCAT | 1.24 fold enrichment (6-mer frequency, TF over GST control) | 1.08 fold enrichment (6-mer frequency, TF over GST control) | 1.18 fold enrichment (6-mer frequency, TF over GST control) | 1.11 fold enrichment (6-mer frequency, TF over GST control) | 1.15 fold enrichment (6-mer frequency, TF over GST control) | 1.17 fold enrichment (6-mer frequency, TF over GST control) | 1.09 fold enrichment (6-mer frequency, TF over GST control) | 1.2 fold enrichment (6-mer frequency, TF over GST control) | 1.04 fold enrichment (6-mer frequency, TF over GST control) | 1.1 fold enrichment (6-mer frequency, TF over GST control) | 1.18 fold enrichment (6-mer frequency, TF over GST control) | 1.16 fold enrichment (6-mer frequency, TF over GST control) | 1.13 fold enrichment (6-mer frequency, TF over GST control) | 1.08 fold enrichment (6-mer frequency, TF over GST control) | 1.11 fold enrichment (6-mer frequency, TF over GST control) | 1.06 fold enrichment (6-mer frequency, TF over GST control) | 1.18 fold enrichment (6-mer frequency, TF over GST control)
CATAAC | 1.09 fold enrichment (6-mer frequency, TF over GST control) | 1.2 fold enrichment (6-mer frequency, TF over GST control) | 1.15 fold enrichment (6-mer frequency, TF over GST control) | 1.1 fold enrichment (6-mer frequency, TF over GST control) | 1.22 fold enrichment (6-mer frequency, TF over GST control) | 1.09 fold enrichment (6-mer frequency, TF over GST control) | 1.16 fold enrichment (6-mer frequency, TF over GST control) | 1.13 fold enrichment (6-mer frequency, TF over GST control) | 1.18 fold enrichment (6-mer frequency, TF over GST control) | 1.08 fold enrichment (6-mer frequency, TF over GST control) | 1.16 fold enrichment (6-mer frequency, TF over GST control) | 1.2 fold enrichment (6-mer frequency, TF over GST control) | 1.1 fold enrichment (6-mer frequency, TF over GST control) | 1.25 fold enrichment (6-mer frequency, TF over GST control) | 1.11 fold enrichment (6-mer frequency, TF over GST control) | 1.13 fold enrichment (6-mer frequency, TF over GST control) | 1.1 fold enrichment (6-mer frequency, TF over GST control)

Source: paper PMC7862700, “An all-to-all approach to the identification of sequence-specific readers for epigenetic DNA modifications on cytosine”
